# Assay outcomes as filed in PubChem BioAssay.
# Compounds with a hit are over-represented: about 4.6% of the library has one in this group of screens.
# tim10-1 inh: growth inhibitors of tim10-1 mutant yeast, primary screen, luminescence, uHTS. S. cerevisiae tim10-1 ts strain growth, BacTiter-Glo, 24 h. inhibition, % at 20 µM. 2.2% of 330,000 active. AID 463190, 2010;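 active means inhibition of at least 40%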;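 further: mutant grown at 25 °C; 0% = DMSO wells with yeast and 100% = wells holding no yeast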
# SKKanGAS inh: S. pyogenes SKKanGAS growth inhibitors in kanamycin, primary screen, streptokinase expression inhibitor project, SKKanGAS strain, BacTiter-Glo luminescence; 6 h; inhibition, % at 7.5 µM; 1.3% of 300,000 active;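 active means mean replicate score, as percent of positive control median, at least 50; inconclusive means mean below 50 but one replicate at or above 50; inactive means mean and every replicate below 50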;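 further: strain carries kanamycin resistance gene driven by streptokinase promoter and grows in 40 µg/ml kanamycin; loss of luminescence reflects streptokinase promoter inhibition or plain growth inhibition; 0% = median of DMSO wells and 100% = positive control at its reference dose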
# PfHsp90 set2: growth inhibition of PfHsp90-expressing yeast, primary screen, antimalarial PfHsp90 inhibitor project, S. cerevisiae, BacTiter-Glo luminescence, single point, set 2; inhibition, % at 9.4 µM; 0.32% of 310,000 active; BacTiter-Glo ATP, 48 h; yeast lacking PDR1 and PDR3 efflux regulators;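 active means every replicate shows inhibition above about 80%, whatever the replicate mean, limit read from the data; inconclusive means mean inhibition reaches the set limit but some replicate falls short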;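 further: 0% = DMSO neutral controls and 100% = 20 µM radicicol positive controls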
# NALP3 yeast inh: NALP3 inflammasome inhibitors in reconstituted yeast, primary screen, luminescence, uHTS; AID 2825, 2010; inhibition, % at 10 µM; Yeast reconstituted NLRP3/ASC/caspase-1, beta-gal luminescence, 24 h; 0.39% of 330,000 active;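 active means inhibition of 50% or more; inactive means inhibition below 50%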;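 further: plate controls were induced DMSO wells for no effect and uninduced yeast grown without galactose for full effect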
# tim23-1 inh: growth inhibitors of tim23-1 mutant yeast, primary screen, luminescence, uHTS; S. cerevisiae tim23-1 growth, BacTiter-Glo luminescence, 24 h; inhibition, % at 20 µM; 1.3% of 330,000 active; AID 463212, 2010;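 active means growth inhibition of the mutant yeast at or above 50%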;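 further: temperature-sensitive mutant grown at 25 °C; plate controls were DMSO-treated mutant yeast for no effect and medium wells lacking yeast for full effect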
# TIM10 inh: growth inhibitors of isogenic TIM10 control yeast, primary screen, counter-screen for tim10-1 yeast inhibitor project, luminescence, uHTS | 1.4% of 330,000 active | AID 463195, 2010 | inhibition, % at 10 µM | S. cerevisiae TIM10 strain growth, BacTiter-Glo luminescence, 24 h;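 active means inhibition of 40% or more at the single tested concentration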;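 further: wild-type TIM10 isogenic control strain grown at permissive 25 °C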
# The depositor's hits bear a star; ? = inconclusive; · = no result shown.
SMILES,tim10-1 inh,SKKanGAS inh,PfHsp90 set2,NALP3 yeast inh,tim23-1 inh,TIM10 inh
O=C(Nc1ccccc1C(=O)N/N=C/c1ccco1)c1ccc(Cl)cc1,39,1,11,-11,40,22
C[C@]12CCC(O)CC1CCC1C2CC[C@]2(C)C(c3cc(C(F)(F)F)n[nH]3)CCC12 (some centres not stated),34,106*,10,27,32,22
O=S(=O)(c1ccc(F)cc1)c1snnc1-c1ccccc1,·,6,20,·,·,·
Cc1ccc(C(C)C)c(OCc2ccc(C(=O)N/N=C/c3ccc(O)cc3O)cc2)c1,·,87*,32,·,·,·
O=c1ccc(/C=C/c2ccccc2)nn1Cc1ccc(F)cc1,-11,3,-33,5,-18,-32
C=CCn1cnc2c(nnn2Cc2ccc(F)cc2)c1=O,-15,-1,-4,23,1,-16
COc1cccc(-c2nnc(NC(=O)c3cccc(F)c3)o2)c1,16,87*,-37,14,18,12
CCN(CC)S(=O)(=O)c1cccc(NC(=O)c2ccc(Br)cc2)c1,-9,-1,96*,28,-19,-28
Cc1ccc(N(Cc2ccccc2)C(=O)c2cc(S(=O)(=O)N3CCOCC3)ccc2C)cc1,20,1,-16,5,25,18
Cn1cccc1Cc1nnc(SCC(=O)N2CCc3ccccc32)n1-c1ccc(F)cc1,9,-11,-4,4,12,2
CNC(=O)C(C#N)(Cc1cc(C(C)=O)ccc1OC)Cc1cc(C(C)=O)ccc1OC,-6,0,-15,2,1,14
Oc1c(Br)cc(Br)c2cccnc12,·,·,107*,·,·,·
O=C(NNC(=O)c1ccccc1O)c1ccc(Cl)c(S(=O)(=O)N2CCCCC2)c1,9,31,·,-2,12,-17
C[n+]1ccc(/C=N/Nc2nc(Cl)c(C#N)c(Cl)c2Cl)cc1,0,91*,-1,37,6,-13
Cc1nc2ccc(Cl)cc2[nH]1,·,·,14,·,·,·
O=[N+]([O-])c1cc(-n2cnnn2)ccc1N1CCC(Cc2ccccc2)CC1,-6,24,104*,5,29,19
CSCCC(NC(=O)c1cccc(C)c1)C(=O)OCC(=O)Nc1c(C)nn(-c2ccccc2)c1C (configuration not stated),14,-7,-2,5,16,1
Cc1ccc(C(=O)N2CCC(n3nccc3NC(=O)C3CCOC3)CC2)cc1 (configuration not stated),13,-2,-10,17,9,-2
CCCN(CCC)S(=O)(=O)c1ccc(C(=O)Nc2nnc(-c3cccc(OC)c3)o2)cc1,36,108*,-41,6,7,7
COc1ccc(Oc2nnnn2-c2ccccc2)cc1,20,-7,·,10,9,16
O=C1C=C(c2cccs2)C[C@H](c2ccccc2)[C@H]1n1nnc([N+](=O)[O-])n1,-38,22,92*,4,-64,8
CC1(C)CSC(C)(C)C(=O)N1,·,·,-28,·,·,·
CSCCC(NC(=O)c1ccccc1Cl)C(=O)Nc1ccc(C)c(S(=O)(=O)N2CCOCC2)c1 (configuration not stated),12,-10,·,10,5,2
c1ccc(-c2nc3ccccn3c2NC2CCCC2)nc1,5,75*,-3,26,22,-1
CCOc1ccccc1C(=O)NCC(=O)OCC(=O)c1c(N)n(C)c(=O)n(C)c1=O,-10,·,2,3,-6,-4
SMILES,tim10-1 inh,SKKanGAS inh,PfHsp90 set2,NALP3 yeast inh,tim23-1 inh,TIM10 inh
Cc1ccccc1NC(=O)CON=C(N)c1ccccc1,3,·,-9,16,-7,3
CC(CCC(=O)NN)C1CCC2C3CCC4CC(O)CCC4(C)C3CCC12C (configuration not stated),·,·,5,·,·,·
CC(C)c1ccc(OCC(=O)NNC(=S)NC(=O)c2ccco2)c(Br)c1,17,117*,8,38,14,15
CC(C)CC(=O)Nc1ccc(C(=O)NNC(=S)NC(=O)C2CCCCC2)cc1,11,93*,-4,27,22,25
CCO[C@H]1OC(C(=O)N2CCN(C)CC2)=C[C@@H](c2ccc(Br)cc2)[C@@H]1CCCO,-2,0,8,12,16,11
N#CC(C(=O)C12CC3CC(CC(C3)C1)C2)c1nc2ccccc2[nH]1 (configuration not stated),12,80*,-30,-2,33,9
CCCn1c(NC(=O)c2ccccc2Br)nc2ccccc21,30,58*,-30,4,41,-4
O=C(CSc1nncs1)Nc1ccc(Cl)cc1C(F)(F)F,-5,5,-40,1,-1,5
CC(C)C1Oc2ccccc2N(CC(=O)NC2CCCCC2)C1=O (configuration not stated),21,1,1,-1,21,12
Cc1ccc(C(=O)NC(=S)N(C)C2CCCCC2)cc1Br,25,85*,·,38,8,19
CCn1c(NC(=O)c2ccccc2)nc2ccccc21,-40,23,22,36,30,-3
CCCCCCCCCCCCCCCC(O)C[N+](C)(C)CCO (configuration not stated),·,·,111*,·,·,·
COC(=O)c1c(N2C(=O)[C@H]3[C@@H](C2=O)[C@]2(C(=O)Nc4ccccc42)N2CCC[C@@H]32)sc(C)c1C,9,5,·,3,9,4
O=C1C(=O)N(c2ccccn2)C(c2ccc(F)cc2)/C1=C(/O)c1ccc(Br)cc1 (configuration not stated),-3,6,-30,-12,-3,-10
Cc1nnc(SCC2=C(C(=O)O)N3C(=O)C(NC(=O)COc4ccc(F)cc4)C3SC2)s1 (configuration not stated),-3,·,19,6,5,9
CC(C)=CCc1c2c(c3occ(-c4ccc(O)c(O)c4)c(=O)c3c1O)C=CC(C)(C)O2,·,·,102*,·,·,·
O=C(Cc1csc(NC(=O)Nc2cccc(Cl)c2)n1)NCc1cccnc1,-11,89*,·,16,11,-6
O=C(c1ccc(-c2cccc([N+](=O)[O-])c2)o1)N1CCN(c2ccc([N+](=O)[O-])cc2)CC1,22,·,-6,21,27,5
CC(C)(C)C(O)C(Cc1ccccc1Cl)n1cncn1 (configuration not stated),-43,-1,92*,13,-81,-66
